Experimental data as given in PubChem BioAssay.
Values without a mark were called inactive. No rule for the calls is given here.

Tested on: Aerobactin synthetase IucA (Klebsiella pneumoniae hvKP1)
Test: IucA enzyme inhibition, primary screen, biochemical, Spectrum library (AID 1346200);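 also: 100% = wells without compound and 0% = wells lacking enzyme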
Conditions: malachite green pyrophosphate, A620, at 8 µM, stronger effect = lower value

Row | SMILES | activity remaining [%]
1 | NCCCC[C@H](N[C@@H](CCc1ccccc1)C(=O)O)C(=O)N1CCC[C@H]1C(=O)O | 114
2 | NC(Cc1cc(I)c(Oc2ccc(O)c(I)c2)c(I)c1)C(=O)O (stereo not given) | 97.1
3 | COc1cc2c(cc1OC)C(=O)C(CC1CCN(Cc3ccccc3)CC1)C2 (stereo not given) | 107
4 | O=c1c(O)c(-c2ccc(O)c(O)c2)oc2cc(O)ccc12 | 101
5 | O=C(OC[C@H]1O[C@H](OC(=O)c2cc(O)c(O)c(OC(=O)c3cc(O)c(O)c(O)c3)c2)[C@H](OC(=O)c2cc(O)c(O)c(OC(=O)c3cc(O)c(O)c(O)c3)c2)[C@@H](OC(=O)c2cc(O)c(O)c(OC(=O)c3cc(O)c(O)c(O)c3)c2)[C@@H]1OC(=O)c1cc(O)c(O)c(OC(=O)c2cc(O)c(O)c(O)c2)c1)c1cc(O)c(O)c(OC(=O)c2cc(O)c(O)c(O)c2)c1 | 100
6 | C[C@]12CCC3c4ccc(O)cc4CCC3C1C[C@@H](O)[C@@H]2O (stereo not given in full) | 99.6
7 | C[n+]1ccccc1/C=N/O | 117
8 | COc1cc(O)c(C(=O)O)c(O)c1 | 102
9 | O=C(/C=C/c1ccccc1)c1ccc(O[C@@H]2O[C@H](CO)[C@@H](O)[C@H](O)[C@H]2O)cc1O | 116
10 | COc1cc(-c2coc3cc(OC)c(OC)c(OC)c3c2=O)cc(OC)c1OC | 121
11 | CC(=O)O[C@H]1C[C@@H](O)C(C)(C)C2C[C@@H](OC(C)=O)[C@]3(C)C(CC[C@@]4(C)[C@H](c5ccoc5)OC(=O)C5OC543)[C@]21C (stereo not given in full) | 104
12 | COc1cc(O)c(C(=O)/C=C/c2ccc(O)c(OC)c2)c(OC)c1 | 77.4
13 | COC(=O)[C@@H]1OC(=O)C2OC23[C@@]1(C)CCC1[C@@]2(C)CCC(=O)C(C)(C)C2C[C@@H](OC(C)=O)[C@]13C (stereo not given in full) | 112
14 | CCN1CCCC(OC(=O)C(c2ccccc2)c2ccccc2)C1 (stereo not given) | 110
15 | CO/N=C(/C(=O)N[C@@H]1C(=O)N2C(C(=O)O)=C(CSc3nc(=O)c(O)nn3C)CS[C@H]12)c1csc(N)n1 | 110
16 | O=C(NC1CCCCC1)NC1CCCCC1 | 71.2
17 | COc1c2c(cc3c1OCO3)C13C=C[C@H](OC)CC1N(C2)CC3O (stereo not given in full) | 107
18 | COC(=O)C[C@@H]1C2(C)C(=O)[C@@H](CC3=C4CC(=O)O[C@@H](c5ccoc5)[C@]4(C)CCC32)[C@H](OC(C)=O)C1(C)C (stereo not given in full) | 112
19 | CC(C)C1=CC2=CCC3[C@](C)(CCC[C@]3(C)C(=O)O)C2CC1 (stereo not given in full) | 94.8
20 | COc1cc2ccc(=O)oc2c(OC)c1OC | 124

Row | SMILES | activity remaining [%]
21 | COc1cc(NS(C)(=O)=O)ccc1Cc1c2ccccc2nc2ccccc12 | 104
22 | COc1cc(CNC(=O)CCCC/C=C/C(C)C)ccc1O | 109
23 | O=c1[nH]cnc2c1ncn2C1O[C@H](CO)[C@@H](O)[C@H]1O (stereo not given in full) | 112
24 | C=C(C)C1CC=C(CO)CC1 (stereo not given) | 117
25 | CO[C@]12C[C@@H](COC(=O)c3cncc(Br)c3)CN(C)[C@@H]1Cc1cn(C)c3cccc2c13 | 108
26 | CC(CCC(=O)O)[C@H]1CCC2C3CC[C@@H]4C[C@H](O)CC[C@]4(C)C3C[C@H](O)[C@@]21C (stereo not given in full) | 116
27 | CON=C1C[C@]2(C[C@@H]3C[C@@H](C/C=C(\C)C[C@@H](C)/C=C/C=C4\CO[C@@H]5[C@H](O)C(C)=C[C@@H](C(=O)O3)[C@]45O)O2)O[C@H](/C(C)=C/C(C)C)[C@H]1C | 93.8
28 | COC1C=CC23c4cc5c(cc4CN(C[C@H]2O)[C@@H]3C1)OCO5 (stereo not given in full) | 110
29 | C[N+]1(C)C2CC[C@H]1CC(OC(=O)C(O)c1ccccc1)C2 (stereo not given in full) | 95
30 | C=C1C2CC[C@@]3(C)[C@H](c4ccoc4)OC(=O)C[C@]13O[C@H]1CC(=O)C(C)(C)[C@H](C(O)C(=O)OC)[C@@]21C (stereo not given in full) | 95.2
31 | CCn1cc(C(=O)O)c(=O)c2cnc(N3CCNCC3)nc21 | 101
32 | C#C[C@]1(O)CCC2C3CCC4=Cc5oncc5C[C@]4(C)C3CC[C@@]21C (stereo not given in full) | 120
33 | c1coc(CNc2ncnc3nc[nH]c23)c1 | 116
34 | CC[C@H](CCC(C)[C@H]1CCC2C3CCC4C[C@@H](O)CC[C@]4(C)C3CC[C@@]21C)C(C)C (stereo not given in full) | 102
35 | O=C(O)CCC(=O)c1ccc(-c2ccccc2)cc1 | 115
36 | COc1ccc2c(c1)O[C@@H]1COc3cc(OC)c(OC)cc3[C@@H]1C2=O | 111
37 | CN1CCC(=C2c3ccccc3CCc3sccc32)CC1 | 123
38 | Oc1ccc(Cl)c2cccnc12 | 121
39 | O=c1c(-c2cc(O)c(O)c(O)c2)coc2cc(O)c(O)c(O)c12 | 93.2
40 | CC(C)c1c(O)ccc2c1CCC1C(C)(C)CCC[C@]21C (stereo not given in full) | 116

Row | SMILES | activity remaining [%]
41 | Cc1cc(O)cc(C)c1Cl | 94.5
42 | Nc1ccc(S(=O)(=O)Nc2cnc3ccccc3n2)cc1 | 123
43 | C#C[C@]1(O)CCC2C3CCc4cc(OC)ccc4C3CC[C@@]21C (stereo not given in full) | 116
44 | CCOC(=O)c1ccc(O)cc1 | 114
45 | NCC(O)CC(=O)O (stereo not given) | 98.6
46 | CC1CC(OC(=O)c2ccccc2O)CC(C)(C)C1 (stereo not given) | 110
47 | CC(=O)Oc1ccc2c(c1)CCC1C2CC[C@]2(C)C(=O)CCC12 (stereo not given in full) | 99.1
48 | CC(=O)OCC(OC(C)=O)C(OC(C)=O)C(OC(C)=O)C(OC(C)=O)C(COC(C)=O)OC(C)=O (stereo not given) | 103
49 | COC(=O)[C@@H]1OC(=O)C2OC23[C@@]1(C)CCC1[C@]2(C)C(C[C@@H](O)[C@]13C)C(C)(C)[C@H](OC(C)=O)C[C@@H]2OC(C)=O (stereo not given in full) | 96.4
50 | CC(C)C(C)/C=C/C(C)[C@H]1CCC2C3=CCC4CC(=O)CC[C@]4(C)C3CC[C@@]21C (stereo not given in full) | 92.7
51 | C[N+]12CCC(CC1)C(OC(=O)C(O)(c1ccccc1)c1ccccc1)C2 (stereo not given) | 111
52 | C=C1c2c(Cl)ccc(O)c2C(O)=C2C(=O)[C@]3(O)C(O)=C(C(N)=O)C(=O)[C@@H](N(C)C)[C@@H]3[C@@H](O)[C@H]12 | 109
53 | CC(C)[C@@H]1CC[C@@H](C)CC1=O | 120
54 | CCOC(=O)C(C)(N)Cc1ccc(O)c(O)c1 (stereo not given) | 105
55 | CC(C)CCCC(C)C1CCC2C3=CC[C@H]4C[C@@H](O)CC[C@]4(C)C3CC[C@@]21C (stereo not given in full) | 114
56 | C[C@]12C=CC(=O)C=C1CCC1C2C(=O)C[C@@]2(C)C1CC[C@]2(O)C(=O)CO (stereo not given in full) | 101
57 | C=C1c2cccc(O)c2C(O)=C2C(=O)[C@]3(O)C(O)=C(C(N)=O)C(=O)[C@@H](N(C)C)[C@@H]3[C@@H](O)[C@H]12 | 111
58 | CC12CCCC(O)(C1)C1CC(C)(C)C1CC2 (stereo not given) | 91.8
59 | COC(=O)C1=C(C)NC(C)=C(C(=O)OCC(C)C)C1c1ccccc1[N+](=O)[O-] (stereo not given) | 118
60 | CCS(=O)(=O)CCn1c([N+](=O)[O-])cnc1C | 124
